DT40 TDP1 no CPT: qHTS for Inhibitors of human tyrosyl-DNA phosphodiesterase 1 (TDP1): qHTS in cells in absence of CPT; DT40 Tdp1-/- hTDP1 cells, no CPT, ATP luminescence, 48 h; Potency, µM (highest dose often 46.2 µM), inactives show at the top dose activity change, negative = growth inhibition, hits mostly inhibitors; hit rate 15% among 420,000; also: potency is read from the fitted curve at half-maximal effect; nearly all actives have a fitted effect of over 55% in size
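Chicken DT40 Tdp1-/- cells complemented with human TDP1, screened without camptothecin (DMSO vehicle only), 400 cells/well. Compounds pin-transferred, cells incubated at 37 °C for at least 48 hr. Growth read as ATP-dependent luminescence (CellTiter-Glo, 30 min at RT).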
ELG1 repair inh: qHTS screen for small molecules that inhibit ELG1-dependent DNA repair in human embryonic kidney (HEK293T) cells expressing luciferase-tagged ELG1 | hit rate 2.3% among 330,000 | Potency, µM (series often up to 46.1 µM), for the others: at the top dose activity change, negative = inhibition, actives largely listed as inhibitors | HEK293T ELG1-luciferase reporter, luminescence, 16 h; DNA damage induced by 5-fluorouridine; also: potency is read from the fitted curve at half-maximal effect; nearly all actives have a fitted effect of over 55% in size
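Overnight (16 hr) co-exposure of 2,000 cells/well to 5-fluorouridine and compound at 37 °C preceded detection. Luciferase was quantified via ONE-Glo luminescence; loss of signal denotes inhibition.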
HT1080NT lethal: qHTS for induction of synthetic lethality in tumor cells producing 2HG: qHTS for the HT-1080-NT fibrosarcoma cell line; Potency, µM (top dose mostly 46.1 µM), without a hit: at the highest dose activity, negative = less viability, actives largely listed as cytotoxic; HT-1080-NT fibrosarcoma viability, CellTiter-Glo ATP luminescence, 48 h; hit rate 1.6% among 360,000;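 also: NT is the 2HG producing partner of a matched IDH1 knockdown line; potency is read from the fitted curve at half-maximal effect; 0% = DMSO-treated cells and -100% = media-only wells without cells; nearly all actives have a fitted effect of over 55% in size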
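A 48-hour cytotoxicity screen used HT-1080-NT cells plated 2 hours before compound delivery. ATP-based CellTiter-Glo luminescence measured viability, normalized to DMSO and no-cell controls.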
IL-1B inflam inh: qHTS for Inhibitors of Inflammasome Signaling: IL-1-beta AlphaLISA Primary Screen | AID 743279, 2014 | THP-1 LPS/ATP IL-1B secretion, AlphaLISA, 16 h; hits give low values | activity change, % at 57.5 µM | hit rate 4.7% among 360,000; in the data active = activity change below about -50%; inconclusive = mostly about -30% to -49%
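THP-1 cells pretreated 1 hr with compounds (up to 57.5 uM final), then stimulated with LPS (250 ng/mL final) plus ATP (1.25 mM final); secreted IL-1B measured by AlphaLISA after 16 hr, decreased signal indicating inhibition.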
TDP1 cell CPT: qHTS for Inhibitors of human tyrosyl-DNA phosphodiesterase 1 (TDP1): qHTS in cells in presence of CPT; hit rate 12% among 420,000; AID 686979, 2013; chicken DT40 Tdp1-/-;hTDP1 cells + 20 nM CPT, ATP luminescence, 48 h; Potency, µM (doses to about 46.2 µM), for inactives: at the top dose activity change, negative = growth inhibition, most hits filed as inhibitors; also: potency is read from the fitted curve at half-maximal effect; nearly all actives have a fitted effect of over 55% in size
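Chicken DT40 Tdp1-/- cells complemented with human TDP1, 400 cells/well, exposed to compounds plus 20 nM camptothecin for at least 48 h at 37 C; viability read as ATP content by CellTiter-Glo luminescence.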
HT1080 IDH1KD tx: qHTS for induction of synthetic lethality in tumor cells producing 2HG: qHTS for the HT-1080-IDH1KD cell line | HT-1080 IDH1 knockdown viability, ATP luminescence, 48 h | hit rate 2% among 360,000 | Potency, µM (highest dose often 46.1 µM), for inactives: top-dose activity, negative = toxicity, usual class: cytotoxic;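 also: potency is read from the fitted curve at half-maximal effect; 0% = DMSO wells and -100% = cell-free medium wells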
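After a 2 h attachment period, IDH1KD HT-1080 cells took pin-transferred compound for 48 h at 37 °C; ATP-based luminescence after 10 min room-temperature reagent incubation reported viability.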
Numbers without * were called inactive; ? = inconclusive; · = not tested or not shown; [ ] = another dose, or the depositor's remark. Compounds with a hit are over-represented: about 19% of the library has one in this group of screens. Unless noted, calls follow the shape of the dose curve; as a rule, active = well fitted curve in the direction sought with a large enough effect; inconclusive = small, poorly fitted or top-dose-only effect, or another doubt; inactive = no such curve, though single readings can be large; an effect the other way counts as inactive or inconclusive. Unless noted, % is scaled to controls: 0 for no effect and ±100 for the full control effect.

SMILES	DT40 TDP1 no CPT	ELG1 repair inh	HT1080NT lethal	IL-1B inflam inh	TDP1 cell CPT	HT1080 IDH1KD tx
COc1ccc(N2CCN(C(=O)CSc3nnc4n3C(C)(C)Cc3ccccc3-4)CC2)cc1	21µM*	21µM*	6%	-13	?	2%
Cc1ccc2c(c1)N(CCC(=O)NC1CCCCC1C)C(=O)CO2 (stereo unspecified)	1%	-6%	11%	13	-1%	18%
Cc1ccc2scc(N3CCCC(C)C3)c(=O)c2c1 (stereo unspecified)	-19%	·	·	·	-17%	·
O=C1C2C3C=CC(O3)C2C(=O)N1Nc1ccccc1 (stereo unspecified)	-5%	·	1%	12	-6%	-11%
CCOC(=O)c1c(-c2ccc(-c3ccccc3)cc2)csc1NC(=O)CNCCN(C)C	23µM*	-14%	9.2µM*	-104*	?	9.2µM*
O=C1NC[C@@H](CCCCN2C[C@H](Cc3ccccc3)N(CCC3CCCCC3)C(=O)C2=O)N(CCc2ccc(O)cc2)C1=O	3%	·	-10%	-59*	-5%	1%
CCOC(=O)c1c[nH]c2c([N+](=O)[O-])cc(OC)cc2c1=O	16µM*	·	-13%	1	7.3µM*	?
COc1ccc(NC(=O)N2CCc3c([nH]c4ccc(OC)cc34)C2c2ccc(OC)cc2)cc1 (stereo unspecified)	21µM*	·	·	·	?	·
Cc1nnc(NC(=O)C2CC(=O)N(C(C)c3ccccc3)C2)s1 (stereo unspecified)	12%	11%	-2%	16	-7%	4%
Cc1ccccc1OCc1nc2ccccc2c(=O)n1N	?	?	1%	32	?	-3%
c1ccc(CSc2ncnc3c2oc2ccccc23)cc1	?	·	1%	0	?	-1%
O=C(O)/C=C/c1cccc2c1OCCO2	2%	-4%	-5%	18	-9%	-1%
Cc1cc(N2CCN(c3ccccc3)CC2)nc(N)n1	-19%	3%	6%	-14	-17%	7%
Cc1c(C(=O)N2CCOCC2)sc2ncnc(N3CCc4ccccc4C3)c12	12µM*	12%	-1%	-17	12µM*	1%
O=C(NC(=S)Nc1ccc2c(c1)OCCO2)c1cccc(Br)c1	?	?	-5%	17	15µM*	-13%
COC(=O)c1ccc(OC(=O)C2CSC3(C)CCC(=O)N23)cc1 (stereo unspecified)	1%	12%	-4%	-12	-4%	-2%
CC[C@@]12C(=O)N(c3ccc(OC)cc3)C(=O)N1[C@H](c1cccc(C)c1)[C@@H]1C(=O)N(Cc3ccccc3)C(=O)[C@@H]12	-1%	19%	10%	-2	4%	11%
COc1ccc(-n2c(N3CCN(C)CC3)nc3sc4c(c3c2=O)CCCCC4)cc1	15µM*	-2%	0%	-13	23µM*	9%
COc1ccc2c(=O)c(C(=O)NCCc3ccccc3)c[nH]c2c1	?	?	4%	13	16µM*	1%
CCCOc1ccc(C2c3c(-c4ccccc4O)n[nH]c3C(=O)N2CCc2ccccc2)cc1OCC (stereo unspecified)	13µM*	·	·	·	12µM*	·
